Results filed as inconclusive are left out. Calls of active or inactive are those of the source. Unless noted, the call rests on the fitted dose curve; in most records, active means well fitted curve in the direction sought with a large enough effect; inconclusive means small, poorly fitted or top-dose-only effect, or another doubt; inactive means no such curve, though single readings can be large; an effect the other way counts as inactive or inconclusive.

In assay [1] the target is Mitogen-activated protein kinase 10 (Mus musculus) (UniProt Q61831). Briefly: JNK3 AlphaScreen Assay (AID 530; active means well fitted curve in either direction with a large enough effect, not every such curve was filed as active;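 further: kinase came from lysate of stimulated human HepG2 cells; signal reports phosphorylation of biotinylated GST-cJun 1-79 at Ser73 with 10 µM ATP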). Conditions: JNK3 lysate, c-Jun phosphorylation; series mostly up to 57.1 µM. Put shortly: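 Kinase buffer: 20 mM Tris-HCl pH 7.6, 10 mM MgCl2, 1 mM DTT, 0.1 mM Na3VO4, 0.01% Tween-20; ATP 10 uM. Substrate biotin-GST-cJun(1-79), enzyme from activated HepG2 lysates. Detection by Ser73 phospho-antibody AlphaScreen.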

In another assay the test system is AA1029. Briefly: qHTS profiling for inhibitors of Plasmodium falciparum proliferation (AID 504749). Further: nearly all actives have a fitted effect of over 60% in size. Further: potency means the concentration at half of the fitted maximal effect. Conditions: P. falciparum in erythrocytes, SYBR Green DNA, 72 h; series mostly up to 28.7 µM. The essentials: (§1)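 In a 72 h erythrocytic culture (37 C, humidified, 5% CO2) at 2.5% hematocrit and 0.3% starting parasitemia, compounds were tested; SYBR Green I in detergent lysis buffer stained parasite DNA overnight.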

Another assay relates to CP260. The description is as above. Particulars: P. falciparum in erythrocytes, SYBR Green DNA, 72 h; series mostly up to 28.7 µM. The essentials: as §1
The subject of the next assay is CP286. The assay is described as above. Conditions: P. falciparum in erythrocytes, SYBR Green DNA, 72 h; series mostly up to 28.7 µM. Put shortly: as §1
The subject of another assay is DIV14. Described as above. Conditions: P. falciparum in erythrocytes, SYBR Green DNA, 72 h; series mostly up to 28.7 µM. The essentials: as §1
In another assay the test system is ICS. The description is as above. Particulars: P. falciparum in erythrocytes, SYBR Green DNA, 72 h; series mostly up to 28.7 µM. Put shortly: as §1
A further assay relates to JCK. The assay is described as above. Particulars: P. falciparum in erythrocytes, SYBR Green DNA, 72 h; series mostly up to 28.7 µM. Put shortly:
as §1

Another assay deals with TAB165. The description is as above. Conditions: P. falciparum in erythrocytes, SYBR Green DNA, 72 h; series mostly up to 28.7 µM. Put shortly: as §1
The nature of assay [2]: Validation of Assay for Modulators of Lamin A Splicing (AID 1459; active means well fitted curve in the direction sought with a large enough effect in the signal ratio; the % refers to the signal ratio;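 further: cells exposed to compound for two days before reading; ratio rise marks activators and ratio drop marks inhibitors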). Conditions: Lamin A splicing dual RFP/GFP fluorescence reporter; series mostly up to 9.22 µM. The essentials: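 HeLa S3 lamin A-EGFP/DsRed2 stable clone, 600 cells/well, Opti-MEM 2% FBS; compounds by pin tool; 48 hrs, 37 °C/5% CO2; Acumen 488 nm scan, objects 10-100 um; GFP/RFP intensity ratio.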
Assay [3] deals with DNA repair nuclease/redox regulator APEX1 (Homo sapiens) (UniProt P27695). Briefly: qHTS Validation Assay for Inhibitors of the Human Apurinic/apyrimidinic Endonuclease 1 (APE1) (AID 1705; further: potency means the concentration at half of the fitted maximal effect). Conditions: purified APE1 endonuclease activity, fluorescence, titration; series mostly up to 57.1 µM. The essentials: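 qHTS, 1536-well. APE1 + cpd 15 min RT → 50 nM TAMRA/BHQ-2 THF-abasic dsDNA substrate → kinetic fluorescence, 3 reads/60 s; delta(read3−read1) = reaction progress. No-enzyme buffer = negative control.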
Chain of DNA repair nuclease/redox regulator APEX1 (Homo sapiens) (P27695 whole entry, looked up): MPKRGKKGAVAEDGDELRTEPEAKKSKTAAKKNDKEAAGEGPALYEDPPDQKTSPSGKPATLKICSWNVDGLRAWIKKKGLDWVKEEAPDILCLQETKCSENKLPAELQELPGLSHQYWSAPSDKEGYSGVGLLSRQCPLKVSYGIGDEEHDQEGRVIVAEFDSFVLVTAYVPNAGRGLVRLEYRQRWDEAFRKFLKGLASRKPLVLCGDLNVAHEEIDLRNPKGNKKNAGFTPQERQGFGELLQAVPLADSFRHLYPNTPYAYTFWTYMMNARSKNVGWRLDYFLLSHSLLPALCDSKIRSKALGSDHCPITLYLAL

A short description of assay [4]: Counterscreen for APE1 Inhibitors: Fluorescent Dye Displacement Validation Assay (AID 1707). Conditions: fluorescent dye displacement from DNA; series mostly up to 57.1 µM. The essentials:
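Loss of Thiazole Orange fluorescence marks promiscuous DNA binders. The dye (250 nM) is mixed with 50 nM abasic-site dsDNA in pH7.5 Tris buffer containing MgCl2, then compounds are added and emission is read once.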

Assay [5] concerns the target Endonuclease 4 (Escherichia coli (strain K12)) (UniProt P0A6C1). Briefly: Counterscreen for APE1 Inhibitors: qHTS Validation Assay for Inhibitors of Endonuclease IV (AID 1708). Particulars: E. coli endonuclease IV, DNA cleavage fluorescence; series mostly up to 57.1 µM. The essentials:
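The reaction buffer contained 50 mM Tris-HCl pH 7.5, 50 mM NaCl, 2 mM MgCl2, 1 mM DTT and 0.01% Tween-20. Incision of a 50 nM fluorophore/quencher THF substrate by 2 nM enzyme was measured kinetically.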

The nature of assay [6]: qHTS for differential inhibitors of proliferation of Plasmodium falciparum line Dd2 (AID 1882).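 Further: compound exposure of 72 h on infected erythrocytes; nearly all actives have a fitted effect of over 65% in size.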 Conditions: Potency: Plasmodium falciparum Dd2 proliferation inhibition; series mostly up to 28.7 µM. The essentials: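 RBC culture, 0.3% parasitemia / 2.5% Hct final; cpd added by pin tool in DMSO; 72 h, 37 C, 5% CO2; lysis buffer + SYBR Green I, o/n RT dark; FI 485/535; norm. to artemisinin 0.29 uM and DMSO.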

Assay [7] in a line: qHTS for differential inhibitors of proliferation of Plasmodium falciparum line W2 (AID 1883).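 Further: potency means the concentration at half of the fitted maximal effect; parasites grown with compound for 72 h before lysis and staining.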 Particulars: Potency: Plasmodium falciparum W2 proliferation inhibition; series mostly up to 28.7 µM.
The target in assay [8] is ATP-dependent DNA helicase Q1 (Homo sapiens) (UniProt P46063). As to the kind of experiment: qHTS Validation Assay for Inhibitors of RecQ-Like Dna Helicase 1 (RECQ1) (AID 2353). Particulars: recombinant RECQ1 helicase DNA unwinding assay; series mostly up to 25.6 µM. The essentials: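 RECQ1T1 50 nM; forked duplex (20 bp + 30-nt ss tails) 200 nM, ATP 2 mM final; pH 8.0, 2 mM MgCl2, 2.5 ug/ml poly(dI-dC); 15 min compound preincubation; discontinuous kinetic read over 2 h at RT.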
Chain of ATP-dependent DNA helicase Q1 (Homo sapiens) (P46063 whole entry, looked up): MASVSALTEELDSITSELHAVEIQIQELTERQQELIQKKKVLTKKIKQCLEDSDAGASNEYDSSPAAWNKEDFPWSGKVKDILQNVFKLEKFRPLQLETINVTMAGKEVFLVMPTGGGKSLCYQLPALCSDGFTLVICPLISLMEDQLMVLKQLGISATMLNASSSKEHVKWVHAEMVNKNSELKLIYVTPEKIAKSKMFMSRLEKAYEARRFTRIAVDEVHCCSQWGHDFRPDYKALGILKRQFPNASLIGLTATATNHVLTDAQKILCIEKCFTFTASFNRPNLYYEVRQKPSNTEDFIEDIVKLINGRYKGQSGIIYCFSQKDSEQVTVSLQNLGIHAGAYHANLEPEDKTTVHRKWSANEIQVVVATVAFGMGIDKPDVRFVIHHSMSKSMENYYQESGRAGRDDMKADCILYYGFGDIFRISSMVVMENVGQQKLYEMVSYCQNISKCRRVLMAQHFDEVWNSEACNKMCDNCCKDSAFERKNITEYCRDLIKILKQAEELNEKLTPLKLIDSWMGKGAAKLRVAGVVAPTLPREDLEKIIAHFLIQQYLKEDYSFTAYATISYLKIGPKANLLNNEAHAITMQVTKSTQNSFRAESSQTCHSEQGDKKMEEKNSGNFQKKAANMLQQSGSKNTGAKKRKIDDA

Assay [9] in a line: Quantitative high throughput screen for delayed death inhibitors of the malarial parasite plastid, 96 hour incubation (AID 488745).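 Further: luciferase-expressing P. falciparum in erythrocytes at 2% hematocrit and 0.1% parasitemia; nearly all actives have a fitted effect of over 70% in size.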 Conditions: Plasmodium falciparum growth; series mostly up to 28.7 µM. The essentials: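 Luciferase-expressing P. falciparum, infected RBCs 2% Hct/0.1% parasitemia (final); 96 h cpd exposure, 37 C, 5% CO2; RPMI 1640 + 0.5% Albumax, bicarbonate, gentamycin. Readout: luminescence loss = growth inhibition.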

Assay [10] in a line: Quantitative high throughput screen for delayed death inhibitors of the malarial parasite plastid, 48 hour incubation (AID 488752). Further: nearly all actives have a fitted effect of over 65% in size. Particulars: Plasmodium falciparum growth; series mostly up to 28.7 µM. Put shortly: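 Luciferase-expressing P. falciparum in RBCs, 2% Hct, 0.1% parasitemia final; RPMI 1640 + 0.5% Albumax; 48 h, 37 C, 5% CO2; luminescence readout, signal drop = growth inhibition.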

Assay [11] concerns the target Galactokinase (Homo sapiens) (UniProt P51570). As to the kind of experiment: qHTS Validation Assay for Inhibitors of Human Galactokinase (GALK) (AID 493189). Particulars: purified human GALK enzyme activity, qHTS 7-point titration; series mostly up to 57.5 µM. The essentials: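 5 nM GALK / 100 uM galactose / 35 uM ATP, 20 mM HEPES pH8.0, 5 mM MgCl2, 60 mM NaCl, 1 mM DTT, 0.01% BSA (final). RT 1 h; Kinase-Glo Plus luminescence.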

The nature of assay [12]: Confirmation and Secondary Assay for Modulators of Hemoglobin Beta Chain Splicing at IVS2 654 locus (AID 910).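 Further: HeLa cells stably carrying EGFP split by mutant beta-globin IVS2-654 intron; per-well total GFP intensity by laser scanning cytometry after 2-day treatment.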 Conditions: HeLa EGFP-654 splicing reporter, GFP fluorescence, 48 h; series mostly up to 38.3 µM. Put shortly:
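Readout: per-well total peak green fluorescence (488 nm ex, 500–520 nm em) from objects 5–250 µm, reflecting correct splicing of an EGFP-654 reporter. Compounds were applied for 2 days at 37 °C to overnight-plated HeLa EGFP-654 cells; controls were DMSO and 500 nM IVS2-654 PNA.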

Assay [13] is described as follows: Confirmation and Secondary Assay for Modulators of Hemoglobin Beta Chain Splicing at IVS2 705 locus (AID 930).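 Further: HeLa cells stably expressing the EGFP-705 splicing reporter; GFP fluorescence per well restored by corrected splicing of the IVS2-705 intron in EGFP.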 Particulars: HeLa EGFP-705 splicing reporter, GFP fluorescence, 48 h; series mostly up to 38.3 µM. The essentials:
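First, HeLa EGFP-705 cells are seeded at 500/well in Optimem with 2% FCS and left overnight. Next, compound or DMSO is added for 2 days. Finally wells are laser-scanned and total peak GFP intensity scored.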

Chain of Galactokinase (Homo sapiens) (P51570 whole entry, looked up): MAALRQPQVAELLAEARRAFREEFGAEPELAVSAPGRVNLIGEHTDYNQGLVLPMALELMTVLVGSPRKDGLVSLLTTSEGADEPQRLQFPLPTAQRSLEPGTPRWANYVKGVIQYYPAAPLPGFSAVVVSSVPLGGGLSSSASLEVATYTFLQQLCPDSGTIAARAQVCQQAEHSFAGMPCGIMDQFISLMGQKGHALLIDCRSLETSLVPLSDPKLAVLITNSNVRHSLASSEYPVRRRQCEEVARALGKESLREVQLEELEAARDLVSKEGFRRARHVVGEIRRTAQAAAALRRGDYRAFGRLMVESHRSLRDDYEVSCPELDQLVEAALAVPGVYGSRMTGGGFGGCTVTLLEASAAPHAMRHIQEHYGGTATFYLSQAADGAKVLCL

Turning to `C[C@@]12C(=O)OC(=O)[C@]1(C)[C@H]1CC[C@@H]2O1`, the outcome in assay [1] was inactive. The Potency in the assay on AA1029 was 3.16 µM (active); in the assay on CP260 it was 0.631 µM (active); in the assay on CP286 it was 2.82 µM (active); in the assay with DIV14 it was 1.14 µM (active); in the assay on ICS it was 3.98 µM (active); in the assay with JCK, 3.98 µM (active). The Potency in the assay with TAB165 was 2 µM (active).
On to `CN(CCOc1ccc(C[C@H](Nc2ccccc2C(=O)c2ccccc2)C(=O)O)cc1)c1ccccn1`, for which the result in [1], in assay [2], in [5] and in [11] was inactive. The Potency entry in assay [3], in [4], in assay [6], in [8], in assay [9] and in assay [10] was “inactive” in each case. Besides, the Potency in assay [7] is 8.91 µM (active).
In the case of `C=C1CCC2[C@](C)(CO)C(O)CC[C@]2(C)C1C/C=C1/C(=O)OCC1O` (stereo not given in full), the compound was called inactive in assay [12] and in assay [13].
For the compound `COC1=C(OC)C(=O)C(C/C=C(\C)CC/C=C(\C)CC/C=C(\C)CC/C=C(/C)CC/C=C(\C)CC/C=C(\C)CC/C=C(\C)CC/C=C(\C)CC/C=C(\C)CCC=C(C)C)=C(C)C1=O`, the compound was called inactive in [12] and in [13].
Take `C[C@H]1CC2[C@@H]3CCC4=CC(=O)C=C[C@]4(C)[C@@]3(F)[C@@H](O)C[C@]2(C)[C@@]1(O)C(=O)CO` (stereo not given in full): the outcome in assay [2], in assay [5] and in [11] was inactive. The Potency is 39.8 µM (active) in [3] and 10 µM (active) in assay [7]. Also, the Potency entry in assay [4], in assay [6], in [8], in assay [9] and in [10] was “inactive” in each case.
Take `CC(/C=C1\SC(=S)N(CC(=O)O)C1=O)=C\c1ccccc1`: the Potency entry in the assay with AA1029, in the assay with CP260, in the assay with CP286, in the assay with DIV14, in the assay with ICS and in the assay on JCK was “inactive” in each case. The Potency entry in the assay on TAB165 was “inactive”.

Source of the values: PubChem BioAssay (NCATS).
